OPRM1-OPRD1 inv: inverse agonist of human OPRM1-OPRD1 heterodimerization | P35372+P41143 | cell-based MOR-DOR heterodimer luminescence, inverse agonism | inhibition, % at 9.3 µM | actives 0.21% (n = 340,000); in the data active = inhibition above about 22%, passing the limit was not always enough
HTR5A ag: activates human HTR5A in OPRM1-OPRD1 agonist counter-screen. P47898. HTR5A agonist assay, luminescence, cell-based. activation, % at 9.3 µM. actives 0.61% (n = 340,000). AID 504692; in the data active = activation mostly above about 9.5%, no sharp cut-off; inactive = mostly below about 7.6%
Target sequence (P47898 whole entry, looked up): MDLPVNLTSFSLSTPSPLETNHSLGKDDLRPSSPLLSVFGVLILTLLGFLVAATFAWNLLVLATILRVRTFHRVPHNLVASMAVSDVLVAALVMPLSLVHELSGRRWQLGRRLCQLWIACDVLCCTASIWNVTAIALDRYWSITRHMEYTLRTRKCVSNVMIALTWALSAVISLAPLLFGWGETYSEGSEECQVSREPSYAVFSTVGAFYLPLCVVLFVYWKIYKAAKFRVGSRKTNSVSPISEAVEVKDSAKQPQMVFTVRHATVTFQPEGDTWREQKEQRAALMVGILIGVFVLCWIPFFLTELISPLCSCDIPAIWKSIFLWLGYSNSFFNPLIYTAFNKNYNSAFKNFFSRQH
HTR5A inv ctr: counter-screen for OPRM1-OPRD1 inverse agonists: human HTR5A inverse agonism; inhibition, % at 9.3 µM; AID 504634; HTR5A cell line, luminescence; actives 0.083% (n = 340,000); P47898; in the data active = inhibition mostly above about 23%, no sharp cut-off; inactive = mostly below about 18%
MOR-DOR ag: agonists of human mu-delta opioid receptor heterodimerization. actives 0.3% (n = 340,000). cells, OPRM1-OPRD1 heterodimerization, luminescence. activation, % at 9.3 µM
MOR-DOR ag conf: confirmation of human OPRM1-OPRD1 heterodimerization agonists. activation, % at 9.3 µM. actives 45% (n = 830). shares compounds with MOR-DOR ag. cells, MOR-DOR heterodimerization, luminescence complementation
HTR5A ag counter: HTR5A agonism, opioid heterodimer counter-screen; shares compounds with MOR-DOR ag; HTR5A agonist counterscreen, cell luminescence; activation, % at 9.3 µM; actives 8% (n = 830); in the data active = activation above about 17%
Hits are given with their value; - = inactive; . = no result shown; ! = a repeat was not active. Compounds with a hit are over-represented: about 1.1% of the library has one in this group of screens. Rule as the data show it, unless noted: active = activation above about 18%; inactive = the rest.

SMILES | OPRM1-OPRD1 inv | HTR5A ag | HTR5A inv ctr | MOR-DOR ag | MOR-DOR ag conf | HTR5A ag counter
CCOC(=O)C1(CCCc2ccccc2)CCN(Cc2cnc(C)s2)CC1 | - | - | - | 105.5 | - | -
CC(=O)CSc1ccc(-c2nc3cc(C)c(C)cc3[nH]2)cn1 | - | - | - | 47.2 | 32.4 | -
Clc1ccc2c(N/N=C/c3ccccc3Br)ccnc2c1 | - | - | - | 52 | 53 | -
NC(N)=N/N=C/c1ccc(OCc2ccccc2Cl)cc1 | - | - | - | 22 | - | -
COc1ccc(NC(=O)CC2C(=O)N(c3ccc(Cl)cc3)C(=S)N2NC(=O)c2cccc(F)c2)cc1 (stereo unspecified) | - | - | - | - | . | .
CCOC(=O)N1CCN(c2c(NCCN(C)Cc3ccccc3)c(=O)c2=O)CC1 | - | - | - | 50.3 | - | -
COc1ccc(NC(=O)COc2ccccc2C(=O)NCC(c2ccccc2)N(C)C)cc1Cl (stereo unspecified) | - | - | - | 64 | 62 | -
O=S(=O)(N/N=C/c1ccccc1F)c1ccccc1 | - | - | - | - | . | .
Cc1cc(=O)[nH]c(SCC(=O)NN(c2ccccc2)c2ccccc2)n1 | - | - | - | - | . | .
CCn1c(=O)c(C(=O)NCc2ccccc2)c(O)c2ccccc21 | - | - | - | - | . | .
Cc1oc(-c2cccc(F)c2)nc1CN(Cc1ccccc1)C[C@@H]1CCC(=O)N1 | - | - | - | 28.7 | - | -
COc1ccc(C(CNC(=O)C(C)c2ccc3cc(OC)ccc3c2)N(C)C)cc1 (stereo unspecified) | - | - | - | 23.3 | 55.8 | -
CCN(Cc1ccccc1)S(=O)(=O)c1ccc(C(=O)N(CCCN(C)C)c2nc3ccc(F)cc3s2)cc1 | - | - | - | 412 | - | -
CCOC(=O)C1(CCOc2ccccc2)CCN(Cc2cnc(SC)nc2)CC1 | - | - | - | 31.7 | - | -
CC[C@](C)(O)c1cc2ccccc2c(=O)o1 | - | - | - | - | . | .
CN(C)CCCN(C(=O)c1ccc(S(=O)(=O)N(C)C2CCCCC2)cc1)c1nc2ccc(Br)cc2s1 | - | - | - | - | . | .
Cc1ccc(N2CCC(N3CCN(C)C(CCO)C3)CC2)cc1 (stereo unspecified) | - | - | - | - | . | .
CCN1CCN(CC(O)COc2ccc(C)c(C)c2)CC1 (stereo unspecified) | - | - | - | 25! | - | -
Cc1ccc(-n2cc(CNC(C)c3cnn(C)c3)c(-c3ccc(F)cc3)n2)cc1 (stereo unspecified) | - | - | - | 366 | 440 | -
CC(NCCC1(C(C)C)CCOC(C)(C)C1)c1cccs1 (stereo unspecified) | - | - | - | - | . | .
CCOc1ccc2c(C)nc(NC3=NC(C)(C)C=C(C)N3)nc2c1 | - | - | - | 170 | - | -
COCCNC(=O)C(=O)NCC1OCCN1S(=O)(=O)c1ccc(F)cc1 (stereo unspecified) | - | - | - | - | . | .
Cc1ccc(S(=O)(=O)N2CCN(Cc3cc(=O)n4ccccc4n3)CC2)c(C)c1 | - | - | - | - | . | .
COC(=O)C[C@H]1c2cc(F)ccc2S(=O)(=O)N1Cc1ccccc1 | - | - | - | - | . | .
CCCCNC(=O)C(=O)NCC1CCCN1S(=O)(=O)c1cccs1 (stereo unspecified) | - | - | - | - | . | .
SMILES | OPRM1-OPRD1 inv | HTR5A ag | HTR5A inv ctr | MOR-DOR ag | MOR-DOR ag conf | HTR5A ag counter
CCOC(=O)C1(Cc2ccccc2)CCN(Cc2cn[nH]c2-c2ccccc2)CC1 | - | - | - | 36.2 | - | 23.1
COc1cc(C(=O)N(CCc2ccccc2)C2=CC3CCC(C2)N3C)cc(OC)c1OC (stereo unspecified) | - | - | - | 18 | - | -
O=C1C=C(c2cccc(Br)c2)C[C@@H](c2ccc3c(c2)OCO3)C1 | - | - | - | - | . | .
CCc1cccc(C)c1NC(=S)NCC(c1cccnc1)N(C)C (stereo unspecified) | - | - | - | 139.0 | 129.2 | -
Cc1ccc(N(C(=O)c2csnn2)C(C(=O)NC2CCCCC2)c2cccnc2)cc1C (stereo unspecified) | - | - | - | - | . | .
COc1ccc2cc(CCNS(=O)(=O)c3c(C)cc(C)cc3C)c(=O)[nH]c2c1 | - | - | - | - | . | .
CCOc1c(Cl)cc(CNCC(O)c2ccccc2)cc1OC (stereo unspecified) | - | - | - | - | . | .
O=[N+]([O-])c1ccc(Sc2ccccn2)nc1 | - | - | - | - | . | .
COc1ccc(/C=N/NC(=O)COc2ccc(Cl)cc2Cl)cc1Cn1nc(C)cc1C | - | - | - | 28 | - | -
CCCCCCCN(c1ccccc1)[C@@H]1C[C@H]2CCCC(=O)N3CC[C@@H](C1)[C@@H]23 | - | - | - | 18.8 | - | -
O=C(CSc1nnc(-c2ccccc2O)o1)N1CCCCC1 | - | - | - | - | . | .
Cc1[nH][nH]c(=O)c1C(c1c(C)[nH][nH]c1=O)c1cn(Cc2ccc(Cl)c(Cl)c2)c2ccccc12 | - | - | - | - | . | .
COc1ccc(CC(=O)NCC(c2ccc(OC)cc2)N(C)C)cc1 (stereo unspecified) | - | - | - | 31.2 | - | -
COc1ccc(OCCCC(=O)Nc2cc(Cl)ccc2-n2cncn2)cc1 | - | - | - | - | . | .
CCn1cc(CN2CCCC(C(=O)Nc3ccc(-c4nc5ccccc5[nH]4)cc3)C2)c(C)n1 (stereo unspecified) | - | - | - | 30.5 | - | -
O=C(NNc1ncc(C(F)(F)F)cc1Cl)c1c(Cl)cccc1Cl | - | - | - | - | . | .
CN(C)CCCN(C(=O)c1ccc2c(c1)CCCC2)c1nc2c(F)cccc2s1 | - | - | - | - | . | .
Cc1cc(C)cc(NS(=O)(=O)CCCS(=O)(=O)Nc2cc(C)cc(C)c2)c1 | - | - | - | 29.9 | - | -
COc1cccc(N(C(=O)c2snc(C(N)=O)c2N)C(C(=O)NCC2CCCO2)c2cccs2)c1 (stereo unspecified) | - | - | - | - | . | .
COc1ccc(C(CNC(=O)c2cncc(Br)c2)N(C)C)cc1 (stereo unspecified) | - | - | - | 274.2 | 232.1 | -
O=S(=O)(NC1CC1)c1ccc(S(=O)(=O)N2CCCC3(CCCCC3)C2)cc1 | - | - | - | 39.5 | 31.9 | -
CCN(CC)CCNC(=O)c1cc2c(=O)n(CC)c3ccccc3c2s1 | - | - | - | - | . | .
O=C(Nc1ccc2c(c1)CCC2)c1cnn2c1NC(c1ccco1)CC2C(F)(F)F (stereo unspecified) | - | - | - | 23.4 | - | -
CSc1ncccc1C(=O)OCC(=O)Nc1ccc(N2CCOCC2)cc1 | - | - | - | - | . | .
